Data reported in PubChem BioAssay (NCATS).
Where “and” joins values, the source holds several entries; their conditions need not be identical. Equal entries are not always repeated. Inconclusive results are not listed. Entries that show only a call come without a potency. Unmarked numbers belong to inactive results. Calls of active or inactive are those of the source. Calls follow the shape of the dose curve; as a rule, active = well fitted inhibition curve with a large enough effect; inconclusive = small, poorly fitted or top-dose-only effect; inactive = flat fitted curve, though single readings scatter.

Assays:
CRL-7250 [1] = experiment: Cytotoxic Profiling of Annotated Libraries Using Quantitative High-Throughput Screening (AID 1296008); details: Five cell lines viability, CellTiter-Glo ATP luminescence, 48-72 h; max response: hits give low values
Outline: (§1)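 Cytotoxicity was measured as CellTiter-Glo ATP luminescence, read after 10 min at room temperature. Compound treatment of the cells lasted 48 or 72 hr at 37 degrees Celsius in a qHTS format.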

HEK293 = experiment: as above; details: Five cell lines viability, CellTiter-Glo ATP luminescence, 48-72 h; max response: hits give low values
Outline: as §1

NIH3T3 = experiment: as above; details: Five cell lines viability, CellTiter-Glo ATP luminescence, 48-72 h; max response: hits give low values
Outline: as §1

MCC-13 = experiment: qHTS assay to identify novel small-molecules to repurpose for Merkel cell carcinoma treatment (AID 1296009); details: MCC and control cell lines, CellTiter-Glo viability, 72 h; series mostly up to 46 µM
Outline: (§2)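 After compound transfer in DMSO, plates were kept 72 hr at 37 degree celsius. Luminescent ATP signal from CellTiter-Glo served as viability measure, normalized against DMSO and no-cell controls.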

MCC-26 = experiment: as above; details: MCC and control cell lines, CellTiter-Glo viability, 72 h; series mostly up to 46 µM
Outline: as §2

MKL-1 = experiment: as above; details: MCC and control cell lines, CellTiter-Glo viability, 72 h; series mostly up to 46 µM
Outline: as §2

MKL-2 = experiment: as above; details: MCC and control cell lines, CellTiter-Glo viability, 72 h; series mostly up to 46 µM
Outline: as §2

HaCat [2] = experiment: Cytotoxic Profiling of Annotated Libraries Using Quantitative High-Throughput Screening (AID 1296008); details: Five cell lines viability, CellTiter-Glo ATP luminescence, 48-72 h; max response: hits give low values
Outline: as §1

HACAT [3] = experiment: qHTS assay to identify novel small-molecules to repurpose for Merkel cell carcinoma treatment (AID 1296009); details: MCC and control cell lines, CellTiter-Glo viability, 72 h; at 44.8 µM (top of the series) unless noted
Outline: as §2

PC15 = experiment: qHTS profiling for inhibitors of Plasmodium falciparum proliferation (AID 504749); details: P. falciparum in erythrocytes, SYBR Green DNA, 72 h; series mostly up to 28.7 µM
Outline: (§3)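 Three-day growth assay of blood-stage parasites in erythrocytes (0.3% parasitemia, 2.5% hematocrit) at 37 C, 5% CO2, quantified by SYBR Green DNA staining after overnight detergent lysis.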

PC26 = experiment: as above; details: P. falciparum in erythrocytes, SYBR Green DNA, 72 h; series mostly up to 28.7 µM
Outline: as §3

PC49 = experiment: as above; details: P. falciparum in erythrocytes, SYBR Green DNA, 72 h; series mostly up to 28.7 µM
Outline: as §3

SC27B = experiment: as above; details: P. falciparum in erythrocytes, SYBR Green DNA, 72 h; series mostly up to 28.7 µM
Outline: as §3

TAB109 = experiment: as above; details: P. falciparum in erythrocytes, SYBR Green DNA, 72 h; series mostly up to 28.7 µM
Outline: as §3

TAB113 = experiment: as above; details: P. falciparum in erythrocytes, SYBR Green DNA, 72 h; series mostly up to 28.7 µM
Outline: as §3

TAB165 = experiment: as above; details: P. falciparum in erythrocytes, SYBR Green DNA, 72 h; series mostly up to 28.7 µM
Outline: as §3

W2 = experiment: as above; details: P. falciparum in erythrocytes, SYBR Green DNA, 72 h; series mostly up to 28.7 µM
Outline: as §3

KB-3-1 = experiment: Cytotoxic Profiling of Annotated Libraries Using Quantitative High-Throughput Screening (AID 1296008); details: Five cell lines viability, CellTiter-Glo ATP luminescence, 48-72 h; max response: hits give low values
Outline: as §1

CRL-7250 [4] = experiment: qHTS assay to identify novel small-molecules to repurpose for Merkel cell carcinoma treatment (AID 1296009); details: MCC and control cell lines, CellTiter-Glo viability, 72 h; at 44.8 µM (top of the series) unless noted
Outline: as §2

HEK293T = experiment: as above; details: MCC and control cell lines, CellTiter-Glo viability, 72 h; at 44.8 µM (top of the series) unless noted
Outline: as §2
Also: nearly all actives have a fitted effect of over 60% in size.
Potency is read from the fitted curve at half-maximal effect.

O=[N+]([O-])O[C@H]1CO[C@H]2[C@@H]1OC[C@H]2O[N+](=O)[O-]
max response (CRL-7250 [1]): -11.3%
max response (HEK293): 1.42%
max response (NIH3T3): -0.157%
outcome (MCC-13): inactive
Potency (MCC-26): inactive
Potency (MKL-1): inactive
Potency (MKL-2): inactive

c1ccc(N2CCNCC2)cc1
max response (CRL-7250 [1]): 4.63%
max response (HEK293): -4.08%
outcome (HaCat [2]): inactive
outcome (NIH3T3): inactive
outcome (HACAT [3]): inactive
outcome (MCC-13): inactive
Potency (MKL-1): inactive
Potency (MKL-2): inactive

c1ccc2c(c1)sc1ccccc12
Potency (PC15): inactive
Potency (PC26): inactive
Potency (PC49): inactive
Potency (SC27B): inactive
Potency (TAB109): inactive
Potency (TAB113): inactive
Potency (TAB165): inactive
Potency (W2): inactive
max response (CRL-7250 [1]): 2.83%
max response (HEK293): 0.977%
max response (HaCat [2]): -3.8%
max response (KB-3-1): -1.3%
outcome (NIH3T3): inactive
outcome (MCC-13): inactive
Potency (MKL-1): inactive
Potency (MKL-2): inactive

CN(C)CCc1c[nH]c2cccc(OP(=O)(O)O)c12
max response (CRL-7250 [1]): -37.9%
max response (HEK293): -1.43%
max response (HaCat [2]): 4.32%
max response (KB-3-1): -1.8%
max response (NIH3T3): -11.6%
outcome (MCC-13): inactive
Potency (MKL-1): inactive
Potency (MKL-2): inactive

O=C(O)c1ccc(=O)[nH]c1
outcome (CRL-7250 [1]): inactive
max response (HEK293): -0.0722%
outcome (HaCat [2]): inactive
outcome (NIH3T3): inactive
outcome (CRL-7250 [4]): inactive
outcome (HACAT [3]): inactive
outcome (MCC-13): inactive
Potency (MCC-26): inactive
Potency (MKL-1): inactive
Potency (MKL-2): inactive

COC(=O)C(Cl)C(=O)OC
max response (CRL-7250 [1]): -1.36%
outcome (HEK293): inactive
max response (KB-3-1): -12.1%
max response (NIH3T3): -7.3%
outcome (HEK293T): inactive
outcome (MCC-13): inactive
Potency (MKL-1): inactive
Potency (MKL-2): inactive

CCC(C)C(C)(COC(N)=O)COC(N)=O (stereo not drawn)
max response (CRL-7250 [1]): 1.47%
outcome (HEK293): inactive
max response (HaCat [2]): -3.56%
outcome (NIH3T3): inactive
outcome (HEK293T): inactive
outcome (MCC-13): inactive
Potency (MCC-26): inactive
Potency (MKL-1): inactive
Potency (MKL-2): inactive

O=C(O)/C=C\C(=O)O
max response (CRL-7250 [1]): -1.31%
max response (HaCat [2]): 1.05%
max response (KB-3-1): -5.31%
max response (NIH3T3): -5.56%

COc1cc(OC)c(OC)cc1C=O
max response (CRL-7250 [1]): -7.23% and -7.54%
max response (HaCat [2]): -4.25%
outcome (HaCat [2]): inactive
max response (KB-3-1): -7.6% and -8.54%
max response (NIH3T3): 2.47% and 4.91%
outcome (HACAT [3]): inactive
outcome (HEK293T): inactive [at 92 µM]
outcome (MCC-13): inactive
Potency (MCC-26): inactive
Potency (MKL-1): inactive
Potency (MKL-2): inactive

CCN(CC)C(=O)[C@@H]1C=C2c3cccc4[nH]cc(c34)C[C@H]2N(C)C1
max response (CRL-7250 [1]): -10.2%
Potency (HEK293): 80000 nM (active)
max response (HaCat [2]): 1.44%
max response (KB-3-1): 1.43% and -14.9%
outcome (MCC-13): inactive

Nc1ccccc1
max response (CRL-7250 [1]): -1.03%
outcome (HaCat [2]): inactive
max response (KB-3-1): -12%
max response (NIH3T3): -0.773%
outcome (HACAT [3]): inactive
outcome (HEK293T): inactive
outcome (MCC-13): inactive
Potency (MCC-26): inactive
Potency (MKL-1): inactive
Potency (MKL-2): inactive

COc1cccc([C@@]2(O)CCCC[C@@H]2CN(C)C)c1
outcome (CRL-7250 [1]): inactive
max response (HEK293): -4.04%
max response (KB-3-1): 0.535%
outcome (NIH3T3): inactive
outcome (CRL-7250 [4]): inactive
outcome (MCC-13): inactive
Potency (MKL-1): inactive
Potency (MKL-2): inactive

ClCCN1CCCC1
max response (CRL-7250 [1]): -0.393%
outcome (HEK293): inactive
outcome (HaCat [2]): inactive
outcome (NIH3T3): inactive
outcome (HACAT [3]): inactive
outcome (HEK293T): inactive
outcome (MCC-13): inactive
Potency (MCC-26): inactive
Potency (MKL-1): inactive
Potency (MKL-2): inactive

CC(Cc1ccccc1)N(C)Cc1ccco1 (stereo not drawn)
max response (CRL-7250 [1]): -3.65%
max response (HEK293): -5.17%
outcome (HaCat [2]): inactive
max response (NIH3T3): -7.67%
outcome (HACAT [3]): inactive
outcome (MCC-13): inactive
Potency (MKL-1): inactive
Potency (MKL-2): inactive

CCC(CC)(CNC(=O)CCCO)c1cccc(OC)c1
max response (CRL-7250 [1]): 0.244%
max response (HEK293): -5.56%
max response (HaCat [2]): -1.8%
outcome (NIH3T3): inactive
outcome (MCC-13): inactive
Potency (MCC-26): inactive
Potency (MKL-1): inactive
Potency (MKL-2): inactive

CCCCCN(C)CCC(O)(P(=O)(O)O)P(=O)(O)O
max response (CRL-7250 [1]): -0.0055%
max response (HaCat [2]): -1.92%
max response (KB-3-1): 1.98%
outcome (KB-3-1): inactive
outcome (NIH3T3): inactive

CC(C)NC(C)C
Potency (PC15): inactive
Potency (PC26): inactive
Potency (SC27B): inactive
Potency (TAB109): inactive
Potency (TAB113): inactive
Potency (TAB165): inactive
Potency (W2): inactive
max response (CRL-7250 [1]): 1.83%
max response (HEK293): 1.45%
max response (HaCat [2]): 1.53%
max response (KB-3-1): 13.4%
outcome (NIH3T3): inactive
outcome (MCC-13): inactive
Potency (MCC-26): inactive
Potency (MKL-1): inactive
Potency (MKL-2): inactive

COc1cccc2c1C(=O)c1c(O)c3c(c(O)c1C2=O)C[C@@](O)(C(=O)CO)CC3OC1CC(N2CCOC(OC)C2)C(O)C(C)O1 (stereo partly drawn)
Potency (CRL-7250 [1]): 16.8 nM (active)
Potency (HEK293): 11.9 nM (active)
Potency (HaCat [2]): 21.1 nM (active)
Potency (NIH3T3): 6.7 nM (active)
Potency (MCC-26): 47.3 nM (active)

C#CC(O)(C=CCl)CC (stereo not drawn)
max response (CRL-7250 [1]): -0.331%
max response (HEK293): -13.2%
outcome (HaCat [2]): inactive
outcome (NIH3T3): inactive
outcome (HACAT [3]): inactive
outcome (MCC-13): inactive
Potency (MKL-1): inactive
Potency (MKL-2): inactive

CCCCC/C=C\C/C=C\C/C=C\C/C=C\CCCC(=O)NCC(=O)O
activity, negative = inhibition (PC15): 6.96% [at 2.67 µM]
activity, negative = inhibition (PC26): 8.23% [at 2.67 µM]
activity, negative = inhibition (SC27B): 0.575% [at 2.67 µM]
activity, negative = inhibition (TAB109): -11.7% [at 2.67 µM]
activity, negative = inhibition (TAB113): 3.88% [at 2.67 µM]
activity, negative = inhibition (W2): 6.9% [at 2.67 µM]
max response (CRL-7250 [1]): -2.63%
max response (HEK293): -7.97%
max response (KB-3-1): -17.5%
outcome (NIH3T3): inactive
outcome (MCC-13): inactive
Potency (MCC-26): inactive
Potency (MKL-1): inactive

CC(C)(C)NCC(O)c1ccccc1Cl (stereo not drawn)
Potency (PC49): 12600 nM (active)
Potency (W2): 6010 nM (active)
max response (CRL-7250 [1]): -15.1%
max response (HEK293): -2.46%
max response (HaCat [2]): -8.54%
max response (KB-3-1): 2.34%
max response (NIH3T3): -6.71%
outcome (MCC-13): inactive
Potency (MCC-26): inactive
Potency (MKL-1): inactive
Potency (MKL-2): inactive
